CBX7 AlphaScr – CBX7 inhibition, primary AlphaScreen. O95931. AlphaScreen His6-CBX7 / biotin-H3K27me3 peptide binding; hits give low values. normalised signal (fraction of DMSO) (concentration not given with the values). actives 1.1% (n = 66,000). AID 1224903; in the data active = normalised signal below about 0.5
Target sequence (O95931 whole entry, looked up): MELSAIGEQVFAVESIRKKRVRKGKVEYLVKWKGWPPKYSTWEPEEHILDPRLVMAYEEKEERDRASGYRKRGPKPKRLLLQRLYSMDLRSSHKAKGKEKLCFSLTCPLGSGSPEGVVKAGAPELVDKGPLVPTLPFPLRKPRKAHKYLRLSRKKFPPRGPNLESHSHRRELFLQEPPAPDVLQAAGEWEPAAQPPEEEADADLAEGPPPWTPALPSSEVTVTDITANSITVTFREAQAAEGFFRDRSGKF
* marks the source's active call; other numbers are inactive results. This is one part of a sample in which hits are shown more often than they occur.

SMILES | CBX7 AlphaScr
COc1ccc2[nH]c(C)c(CCNCc3ncc[nH]3)c2c1 | 0.176*
CCC(C)C1N=C(c2ccccc2)c2cc(Cl)ccc2N(CC(=O)O)C1=O (stereo not given) | 1.09
CCOC(=O)C1(c2ccccc2)CCN(CCOc2ccccc2)CC1 | 0.641
CC1N=C(c2ccccc2)c2cc(Cl)ccc2N(CC(=O)Nc2ccc(N(C)C)cc2)C1=O (stereo not given) | 0.515
O=C(c1ccccc1)c1cc(Br)ccc1NC(=O)c1c(F)cccc1F | 1.09
Cc1ccc(NC(=O)CN2C(=O)C(C)N=C(c3ccccc3F)c3cc(Cl)ccc32)cc1C (stereo not given) | 0.969
O=C(O)CN1C(=O)CN=C(c2ccccc2)c2cc(Cl)ccc21 | 1.08
CC(C)CC1N=C(c2ccccc2)c2ccccc2N(CC(=O)Nc2cccc(F)c2)C1=O (stereo not given) | 0.834
COc1ccc2[nH]c(C)c(CCNCc3ccc(C#N)cc3)c2c1 | 0.257*
CCCCCC(C)C(C)c1cc(OC)c2c(c1)OC(C)(C)C1=C2CN(CC(N)=O)CC1 (stereo not given) | 0.385*
Cc1ccc(NC(=O)CN2C(=O)C(C)N=C(c3ccccc3)c3ccccc32)cc1F (stereo not given) | 0.856
COc1ccc2[nH]c(C)c(CCNCc3cccc(OC)c3OC)c2c1 | 0.615
CNc1ccc(C)cc1C(=O)c1cccc(Br)c1 | 0.422*
CCOC(=O)C1(c2ccccc2)CCN(CC(=O)Nc2cc(Cl)ccc2OC)CC1 | 0.996
CCOC(=O)C1(c2ccccc2)CCN(CC(=O)Nc2ccc(F)cc2)CC1 | 1.12
Cc1ccc(NC(=O)CN2C(=O)C(C)N=C(c3ccccc3)c3ccccc32)cc1 (stereo not given) | 0.966
O=C(c1ccccc1)N(c1ccc(Cl)cc1)C1CN2CCC1CC2 (stereo not given) | 0.94
CN(C(=O)CN1C(=O)CN=C(c2ccccc2F)c2cc(Cl)ccc21)c1ccccc1 | 0.866
CC(C)Oc1ccc(C2SCC(=O)Nc3c2c(=O)[nH]n3C(C)C)cc1 (stereo not given) | 1.01
CCOC(=O)C1(c2ccccc2)CCN(CC(=O)Nc2ccccc2C(F)(F)F)CC1 | 1.06
CCOc1ccccc1CN(CCc1ccc2c(c1)OCO2)Cc1ccccc1OC | 0.947
COc1ccc(OC)c(CNCCc2c(C)[nH]c3ccc(OC)cc23)c1 | 0.712
CCCCc1ncc(CNCCc2c(C)[nH]c3ccc(OC)cc23)[nH]1 | 0.995
Cc1cccc(-n2c(/C=C/c3ccc(Cl)cc3)nc3ccccc3c2=O)c1 | 1.02
CCOc1ccccc1CN(CCc1ccc2c(c1)OCO2)Cc1ccc(F)c(F)c1 | 0.471*

High-throughput results (PubChem)
